Laboratory results from PubChem BioAssay (Tox21).
Records with an inconclusive call do not appear. Where a call stands in place of a potency, no number is given. Calls of active or inactive are those of the source. Unless noted, calls follow the shape of the full dose curve. Non-standard residues stand in square brackets, D forms with d. Residues, ends and D or L forms follow the SMILES beside them. *: point of attachment. Sta = CC(C)C[C@H](N)[C@@H](O)CC(=O)O; Isovaleryl = CC(C)CC(=O)*

How the values were obtained:
[1] = qHTS assay to identify small molecule agonists of the vitamin D receptor (VDR) signaling pathway - cell viability counter screen (AID 743224; active = well fitted curve in the direction sought with a large enough effect in the repeat runs; an effect the other way counts as inactive or inconclusive; also: series mostly up to about 63 µM; nearly all actives have a fitted effect of over 50% in size)
Outline: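 In parallel with the bla FRET readout, cytotoxicity toward VDR-bla cells after 16 h compound exposure was assessed by CellTiter-Glo, with luminescence recorded after a 30 min room-temperature incubation.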

[2] = qHTS assay to identify small molecule antagonists of the vitamin D receptor (VDR) signaling pathway - cell viability counter screen (AID 743225; active = well fitted curve in the direction sought with a large enough effect in the repeat runs; an effect the other way counts as inactive or inconclusive; also: nearly all actives have a fitted effect of over 50% in size)
Outline: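 Viability counter screen run in the same wells as the beta-lactamase reporter assay: HEK 293T VDR-UAS-bla cells, 16 h compound exposure at 37C with 3 nM (final) 1-alpha,25-dihydroxyvitamin D3. CellTiter-Glo luminescence, 30 min, room temperature.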

[3] = qHTS assay to identify small molecule agonists of the NFkB signaling pathway - cell viability counter screen (AID 1159515); also: series mostly up to about 61 µM; nearly all actives have a fitted effect of over 55% in size
Outline: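 Plate 2,000 NFkB-bla ME-180 cells/well; incubate overnight. Add compounds, 5 hr at 37 C. Add FRET substrate, 1.5 hr RT. Add CellTiter-Glo, 30 min RT; read luminescence.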

[4] = qHTS assay to identify small molecule agonists of the endoplasmic reticulum stress response signaling pathway (AID 1159516; active = well fitted activation curve with a large enough effect in the signal ratio in the repeat runs, not every such curve was filed as active; the % refers to the signal ratio)
Outline: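 Beta-lactamase expression from the ER stress response element in HeLa reporter cells is quantified with the LiveBLAzer B/G FRET substrate, read at 405 nm excitation after 2 hr at room temperature, following 5 hr compound treatment at 37 C.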

[5] = qHTS assay to identify small molecule agonists of the endoplasmic reticulum stress response signaling pathway - cell viability counter screen (AID 1159517); also: series mostly up to about 61 µM; nearly all actives have a fitted effect of over 50% in size
Outline: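 Steps: seed 1,500 ESRE-bla HeLa cells per well; incubate overnight at 37 C, 5% CO2; add compounds in DMSO for 5 hr; run FRET substrate 2 hr RT; add CellTiter-Glo, wait 30 min, read luminescence.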

[6] = qHTS assay to identify small molecule antagonists of the retinoid-related orphan receptor gamma (ROR-gamma) signaling pathway - cell viability counter screen (AID 1159520; active = well fitted curve in the direction sought with a large enough effect in the repeat runs; an effect the other way counts as inactive or inconclusive; also: nearly all actives have a fitted effect of over 50% in size)
Outline: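 Tet-on ROR gamma CHO cells were given compounds for 2 hr, then doxycycline hyclate at 1 uM final, and incubated 16 hr at 37 C. Viability was measured as ATP content by CellTiter-Glo luminescence.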

[7] = target: Nuclear receptor ROR-gamma (Homo sapiens) (UniProt P51449); experiment: qHTS assay to identify small molecule antagonists of the retinoid-related orphan receptor gamma (ROR-gamma) signaling pathway (AID 1159521; active = well fitted curve in the direction sought with a large enough effect in the repeat runs; an effect the other way counts as inactive or inconclusive)
Outline: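 Luminescence readout (ONE-Glo, 30 min RT) after 16 h doxycycline induction; loss of signal scored as antagonism. CHO cells with TET-inducible RORγ and RORE-LUC reporter; compounds added 2 h before 1 uM final doxycycline.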

[8] = qHTS assay to identify small molecule agonists of the AP-1 signaling pathway - cell viability counter screen (AID 1159525); also: nearly all actives have a fitted effect of over 55% in size
Outline: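 Same-well cytotoxicity counter screen of the Tox21 10K library in ME-180 cells. The readout is ATP-dependent luminescence after 5 h compound treatment. Data are normalised to DMSO and tetra n-octyl ammonium bromide controls.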

[9] = qHTS assay to identify small molecule agonists of the AP-1 signaling pathway (AID 1159526)
[10] = target: Retinoic acid receptor RXR-alpha (Homo sapiens) (UniProt P19793); experiment: qHTS assay to identify small molecule agonists of the RXR signaling pathway (AID 1159527); also: nearly all actives have a fitted effect of over 35% in size; also: potency is read from the fitted curve at half-maximal effect
Chain of Retinoic acid receptor RXR-alpha (Homo sapiens) (P19793 whole entry, looked up): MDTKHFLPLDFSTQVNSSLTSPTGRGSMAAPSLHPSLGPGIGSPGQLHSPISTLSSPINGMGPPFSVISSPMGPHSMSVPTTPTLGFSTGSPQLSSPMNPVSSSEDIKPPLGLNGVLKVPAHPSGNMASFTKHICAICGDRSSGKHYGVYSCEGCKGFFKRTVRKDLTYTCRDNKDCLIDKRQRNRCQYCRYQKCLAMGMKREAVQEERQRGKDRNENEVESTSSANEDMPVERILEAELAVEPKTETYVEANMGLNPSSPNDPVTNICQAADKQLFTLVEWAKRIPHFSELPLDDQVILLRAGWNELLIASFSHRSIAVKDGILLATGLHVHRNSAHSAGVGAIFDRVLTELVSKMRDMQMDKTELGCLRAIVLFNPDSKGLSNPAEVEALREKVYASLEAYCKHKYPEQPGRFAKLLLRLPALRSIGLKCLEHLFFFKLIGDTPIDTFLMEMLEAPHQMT
Outline: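 Agonist mode; 9-cis retinoic acid positive control. HEK 293T UAS-bla reporter cells, 2% charcoal-stripped FBS, 16 hr compound exposure at 37 C/5% CO2. LiveBLAzer B/G FRET substrate 2 hr RT; ex 405, em 460/530 nm.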

SMILES | outcome [1] | outcome [2] | outcome [3] | Potency [4] | outcome [5] | outcome [6] | outcome [7] | outcome [8] | Potency [9] | Potency [10]
CCCCCC(CC)OC(=O)CCCOc1ccc(Cl)cc1Cl (stereo not given) | inactive | inactive | inactive | inactive | inactive | inactive | inactive | inactive | inactive | 4.35 µM (active)
O=C(O)Cc1c(Cl)ccc(Cl)c1Cl | inactive | inactive | inactive | inactive | inactive | inactive | inactive | inactive | inactive | inactive
COc1cc(OC)cc(OC)c1 | inactive | inactive | inactive | inactive | inactive | inactive | inactive | inactive | inactive | inactive
Cc1cccc(N)n1 | inactive | inactive | inactive | inactive | inactive | inactive | inactive | inactive | inactive | inactive
Cc1cc(C)c(C)c(C)c1 | inactive | inactive | inactive | inactive | inactive | inactive | inactive | inactive | inactive | inactive
CCC(=O)OCCOc1ccccc1 | inactive | inactive | inactive | inactive | inactive | inactive | inactive | inactive | inactive | inactive
CC(O)CCCCn1c(=O)c2c(ncn2C)n(C)c1=O (stereo not given) | inactive | inactive | inactive | inactive | inactive | inactive | inactive | inactive | inactive | inactive
C=C(C)C(=O)OCCCC | inactive | inactive | inactive | inactive | inactive | inactive | inactive | inactive | inactive | inactive
COC(C)(C)CC(C)=O | inactive | inactive | inactive | inactive | inactive | inactive | inactive | inactive | inactive | inactive
N#CC1(N)CCCCC1 | inactive | inactive | inactive | inactive | inactive | inactive | inactive | inactive | inactive | inactive
CC(C)(C)OC=O | inactive | inactive | inactive | inactive | inactive | inactive | inactive | inactive | inactive | inactive
N[C@H]1C(O)O[C@H](CO)[C@@H](O)[C@@H]1O (stereo not given in full) | inactive | inactive | inactive | inactive | inactive | inactive | inactive | inactive | inactive | inactive
CCOC(=O)COc1ccc2c(C)c(CCN(CC)CC)c(=O)oc2c1Cl | inactive | inactive | inactive | inactive | inactive | inactive | inactive | inactive | inactive | inactive
C=CCN(CC=C)CC=C | inactive | inactive | inactive | inactive | inactive | inactive | inactive | inactive | inactive | inactive
Nc1cc(S(=O)(=O)O)ccc1O | inactive | inactive | inactive | inactive | inactive | inactive | inactive | inactive | inactive | inactive
C/C=C(\C)C=O | inactive | inactive | inactive | inactive | inactive | inactive | inactive | inactive | inactive | inactive
CCc1ncc(C)[nH]1 | inactive | inactive | inactive | inactive | inactive | inactive | inactive | inactive | inactive | inactive
CC(C)(C)C(=O)NCCCC(=O)O | inactive | inactive | inactive | inactive | inactive | inactive | inactive | inactive | inactive | inactive
CC(C)CC(=O)N[C@H](C(=O)N[C@H](C(=O)N[C@@H](CC(C)C)[C@@H](O)CC(=O)N[C@@H](C)C(=O)N[C@@H](CC(C)C)[C@@H](O)CC(=O)O)C(C)C)C(C)C (Isovaleryl-VV[Sta]A[Sta]-OH) | inactive | inactive | inactive | inactive | inactive | inactive | inactive | inactive | inactive | inactive
Cc1cc(=O)oc2cc(O[C@@H]3SC[C@@H](O)[C@H](O)[C@H]3O)ccc12 | inactive | inactive | inactive | inactive | inactive | inactive | inactive | inactive | inactive | inactive
CC(=O)c1ccc2ccc3ccccc3c2c1 | inactive | inactive | inactive | inactive | inactive | inactive | inactive | inactive | inactive | inactive
CCOC(=O)[C@H](CCc1ccccc1)N[C@H]1CS[C@H](c2cccs2)CN(CC(=O)O)C1=O | inactive | inactive | inactive | inactive | inactive | inactive | inactive | inactive | inactive | inactive
COc1cc(S(N)(=O)=O)cc(C(=O)O)c1OC | inactive | inactive | inactive | inactive | inactive | inactive | inactive | inactive | inactive | inactive
